Data taken from the supplement of paper PMC3334620.
Over roughly 33,000 sequences, “E-score (-0.5 to 0.5)” has its median near -0.0014; the highest 2% begin near 0.25. This excerpt belongs to a sample that is enriched for the highest values.

target: T1, Cad1 (UniProt P24813); assay: PBM E-score (8-mer binding enrichment) (E-score (-0.5 to 0.5)); higher = stronger / more preferred TF binding; conditions: protein concentration: 100 nM; construct: GST-full length
T1 sequence: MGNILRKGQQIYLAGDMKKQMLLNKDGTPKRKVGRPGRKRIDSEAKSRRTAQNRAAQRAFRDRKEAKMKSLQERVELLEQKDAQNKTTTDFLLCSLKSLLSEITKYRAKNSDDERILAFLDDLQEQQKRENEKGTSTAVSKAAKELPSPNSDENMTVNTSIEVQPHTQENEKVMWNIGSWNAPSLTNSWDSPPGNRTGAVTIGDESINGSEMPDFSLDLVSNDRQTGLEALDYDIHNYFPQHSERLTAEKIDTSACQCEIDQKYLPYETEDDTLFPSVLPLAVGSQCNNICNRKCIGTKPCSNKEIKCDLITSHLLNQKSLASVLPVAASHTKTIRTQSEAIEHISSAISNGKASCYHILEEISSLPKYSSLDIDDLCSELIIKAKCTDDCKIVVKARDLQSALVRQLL
In short: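 For each ungapped eight-base word taken together with its reverse complement, the Universal PBM Analysis Suite assigned an E-score. Binding data came from GST-tagged yeast transcription factors, applied at about 100-200 nM, on universal all-10-mer Agilent arrays made double-stranded by primer extension. Fluorescent anti-GST marked bound protein, and scans were normalised with masliner.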

| Sequence | PBM E-score |
| --- | --- |
| AAATAGTG | 0.258 |
| ATTTGTTC | 0.265 |
| GCATAGAA | 0.0802 |
| CATTTTAC | 0.198 |
| AGGCAGAG | -0.0635 |
| GAGTAACA | -0.00744 |
| GAAATTAC | 0.234 |
| ACGTGGAG | -0.0145 |
| CATGCGCA | 0.116 |
| AATAAAAG | 0.0174 |
| GAATCGTA | 0.0597 |
| ATTTAGTA | 0.293 |
| ACACGCCC | -0.0578 |
| ATGTCAGC | 0.315 |
| ATCCGGAC | 0.131 |
| GTTTGAAA | 0.113 |
| AAGTATGG | 0.00171 |
| CCTCTGCG | -0.147 |
| AAATATTG | 0.249 |
| CATATAAA | 0.0106 |
| CCTTACTA | 0.211 |
| ATAATCAG | 0.225 |

| Sequence | PBM E-score |
| --- | --- |
| AAGCTGAT | 0.216 |
| TGCTTACA | 0.235 |
| CCAAATGC | -0.0453 |
| AACCCCGC | -0.159 |
| AAATCGTA | -0.0277 |
| GGAGCAAC | -0.0625 |
| CCAAATAC | 0.013 |
| AACGAGCA | -0.0102 |
| CAGTAAGA | 0.194 |
| ATACCTAA | 0.227 |
| ACGCATTA | 0.145 |
| ACCCACTA | 0.107 |
| AATCAACA | 0.275 |
| AACGTAAC | -0.00693 |
| GACTAAGC | 0.228 |
| TGTGGCAA | 0.0896 |
| CGTCCGAA | 0.1 |
| TAAGAACA | 0.275 |
| GACAGATA | 0.0715 |
| CGGGGGAG | -0.432 |
| CGAGGCAG | 0.0833 |
| GTGTGACA | 0.0138 |

| Sequence | PBM E-score |
| --- | --- |
| AAACCCAT | 0.261 |
| CGCGCTAC | 0.26 |
| ACAAATAA | 0.206 |
| TAATATAA | 0.332 |
| TCCACGGA | 0.282 |
| GGCTGACC | -0.121 |
| ATCTAGGC | -0.102 |
| GTGACCAA | 0.0231 |
| CATGCGCG | 0.202 |
| CAAATGGG | 0.0861 |
| CTAGCTAC | -0.0695 |
| AATGCATT | 0.229 |
| ATTATCAG | -0.0126 |
| CGCGCTGA | 0.219 |
| AGTGATGC | -0.0338 |
| GAACGAAA | -0.0129 |
| TTAATAAA | 0.389 |
| CATAGGGC | -0.163 |
| GGCCTTAC | -0.166 |
| CCTAGGCA | -0.0995 |
| TAATCTCA | 0.0993 |
| CGTAAGCA | 0.232 |

| Sequence | PBM E-score |
| --- | --- |
| ACTTCGCG | 0.216 |
| ATGACGAA | 0.145 |
| AGTACGCG | 0.26 |
| AGTTATAT | 0.101 |
| TTATATAA | 0.427 |
| AATATGGA | 0.0714 |
| CATAAGCC | 0.0914 |
| CAAAAGAC | -0.00184 |
| GAGAACTA | 0.103 |
| CCTTAGCC | -0.00184 |
| GTAATATA | 0.327 |
| GATAATGA | 0.167 |
| ACCATCAG | -0.00772 |
| GGCGGTAC | -0.0694 |
| AATTACTG | 0.14 |
| CATCAGCA | 0.01 |
| AAGGTCGT | 0.0718 |
| CCTGGAAA | -0.0814 |
| GCTAATTA | 0.306 |
| CATTAACA | 0.16 |
